The values that follow come from PubChem BioAssay (Tox21).

Results filed as inconclusive are left out. Entries that show only a call come without a potency. Active and inactive are the calls of the source. Calls come from the whole dose curve; as a rule, active = well fitted cell-killing curve with a large enough effect in the repeat runs; inconclusive = weak or mixed curves, or effect the other way; inactive = flat fitted curve, though single readings scatter.

A short description of the experiment: cAMP Responsive Elements (CRE) small molecule antagonists, cell-based qHTS assay: qHTS cell viability counter screen (AID 2060913). Note: nearly all actives have a fitted effect of over 40% in size. Particulars: CRE-bla HEK293T viability, CellTiter-Glo luminescence, 5 h; series mostly up to 92.4 µM. An outline of the steps:
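Cytotoxicity read in the same wells as the CRE-bla HEK293T antagonist assay: after 3 h compound with 0.25 uM NKH477 final and 2 h beta-lactamase substrate, CellTiter-Glo luminescence measured.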
A general note: qHTS replaces the single test concentration by a dilution series.
`C(/C=C/C=C/Nc1ccccc1)=Nc1ccccc1`: the Potency entry was “inactive”.
`CC(C)C[C@H]1C(=O)N2CCC[C@H]2[C@]2(O)O[C@](NC(=O)[C@@H]3C=C4c5cccc6[nH]c(Br)c(c56)C[C@H]4N(C)C3)(C(C)C)C(=O)N12`: the Potency entry is “inactive”.
Under `CCOC(=O)OCC/C(SC(=O)OCC)=C(\C)N(C=O)Cc1cnc(C)nc1N` stands “inactive”; under `CCOC(=O)C(C)O` (stereo not given), “inactive”; under `c1ccc2c(c1)Oc1ccccc1S2`, “inactive”.
To `COC(=O)N/N=C/c1c[n+]([O-])c2ccccc2[n+]1[O-]` belongs “inactive”; to `O=C(CN1CCNCC1)NC1CCCCC1`, “inactive”; to `CCOC(=O)[C@H](CCc1ccccc1)N[C@@H](C)C(=O)N(CC(=O)O)C1Cc2ccccc2C1`, “inactive”.
Under `O=C(NCCCN1CCOCC1)c1ccc(Cl)cc1` stands “inactive”.
As to `CC(C)(C)NC[C@H](O)COc1nsnc1N1CCOCC1`, the Potency result is “inactive”.
Under `NS(=O)(=O)c1cc(C(=O)NN2C[C@H]3[C@H]4CCC(C4)[C@H]3C2)ccc1Cl` stands “inactive”; under `C[C@]12CC[C@@H]3c4ccc(O)cc4CC[C@H]3[C@@H]1CC[C@@H]2O`, “inactive”.
Consider `CCCCCCC(C)O` (stereo not given), for which the Potency result is “inactive”.
To `CCC(=O)C(=O)CC` belongs “inactive”; to `CCN(CC)c1cccc(C)c1`, “inactive”.
Turning to `O=C(CS(=O)Cc1ccco1)NC/C=C\COc1cc(CN2CCCCC2)ccn1` (stereo not given), the Potency entry was “inactive”.
To `Cc1nccn1CC1CCc2c(c3ccccc3n2C)C1=O` (stereo not given) belongs “inactive”; to `CC(C)(C)OCC1CO1` (stereo not given), “inactive”; to `CN(C)c1ccc2nc3ccc(=[N+](C)C)cc-3sc2c1`, “inactive”.
To `CNC(=O)c1c(I)c(NC(=O)CCCCC(=O)Nc2c(I)c(C(=O)O)c(I)c(C(=O)NC)c2I)c(I)c(C(=O)O)c1I` belongs “inactive”; to `C=Cc1ccc(C)cc1`, “inactive”.
To `COC(=O)CC(C)=O` belongs “inactive”; to `CC[N+](C)(CC)CCOC(=O)C(O)(c1ccccc1)C1CCCCC1` (stereo not given), “inactive”; to `C=CCOC(=O)CCCCCCCC`, “inactive”.
With `O=[N+]([O-])c1ccc(Cl)cc1Cl`, the Potency result is “inactive”.
Under `CCOC(=O)c1ccc(N(C)C)cc1` stands “inactive”; under `O=C(O)CCCc1ccccc1`, “inactive”; under `CCCCOCCOC(=O)COc1ccc(Cl)cc1Cl`, “inactive”.
As for `CC1(c2ccccc2)OC(C(=O)O)=CC1=O` (stereo not given), the Potency result is “inactive”.
To `O=C(/C=C/c1ccc(O)c(O)c1)O[C@@H]1C[C@](O)(C(=O)O)C[C@@H](O)[C@H]1O` belongs “inactive”.
Consider `Cc1ccc(O)c([N+](=O)[O-])c1`, for which the Potency entry was “inactive”.
Under `CC1=C(CC(=O)O)c2cc(F)ccc2/C1=C\c1ccc(S(C)(=O)=O)cc1` stands “inactive”; under `CCCCCCOc1ccc(O)cc1`, “inactive”; under `CC(CCc1ccc2c(c1)OCO2)NN` (stereo not given), “inactive”.
Under `CN(C(=O)C(Cl)Cl)c1ccc(OC(=O)c2ccco2)cc1` stands “inactive”; under `CCCc1ccc(N)cc1`, “inactive”.
To `O=S(=O)(O)c1ccccc1/C=C/c1ccc(-c2ccc(/C=C/c3ccccc3S(=O)(=O)O)cc2)cc1` belongs “inactive”; to `CCN(CC)CC1CCCCN1CC(=O)N1c2ccccc2C(=O)Nc2cccnc21` (stereo not given), “inactive”; to `CC(C)(C)c1cccc(O)c1`, “inactive”.
Turning to `O=[N+]([O-])c1cccc(I)c1`, the Potency entry is “inactive”.
